CtBP-E1A inh – blocks the CtBP interaction with E1A; AlphaScreen GST-E1A/His-CtBP binding, 1536-well; stronger effect = lower value; activity change, % (test concentration not listed); 340,000 compounds, 0.49% hits; in the data active means activity change below about -65%; inconclusive means mostly about -30% to -63%; further: on the % scale 0 is the no-effect control and ±100 the full control effect
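Protein mix (5X: 125 nM each GST-E1A, His-CtBP) was incubated with pinned compound 2 h at 37 deg C in dark, in 50 mM Tris pH 8.0 buffer with 300 mM NaCl. Glutathione donor and nickel acceptor beads followed; AlphaScreen signal read after 1 h.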
JMJD2A Tudor inh – JMJD2A Tudor domain (human) inhibition | O75164 | AlphaScreen JMJD2A-Tudor / H3K4me3 peptide binding | Potency, µM (series often up to 114 µM), inactives show at the top dose activity change, negative = inhibition, most hits filed as inhibitors | 390,000 compounds, 4.4% hits | AID 504339; further: potency means the concentration at half of the fitted maximal effect; on the % scale 0 is the no-effect control and ±100 the full control effect; nearly all actives have a fitted effect of over 50% in size
BAZ2B block – blocks human BAZ2B; Q9UIF8; AlphaScreen BAZ2B-H3K14Ac peptide displacement; 360,000 compounds, 4.4% hits; Potency, µM (top dose mostly 114 µM), for inactives: at the top dose activity change, negative = inhibition, hits mostly inhibitors; further: potency means the concentration at half of the fitted maximal effect; on the % scale 0 is the no-effect control and ±100 the full control effect; nearly all actives have a fitted effect of over 60% in size
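AlphaScreen displacement: compounds (up to 110uM) incubated 30 min at room temperature with a preformed 50 nM BAZ2B/50 nM biotinylated H3K14Ac peptide complex in PBS pH 7.4 with Tween-20. Donor and acceptor beads at 10 ug/mL final added, 20 min light-protected before reading.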
G9a inh – blocks human histone lysine methyltransferase G9a; Q96KQ7; G9a H3K9 monomethylation, AlphaScreen, 2 h; Potency, µM (top dose mostly 102 µM), for inactives: at the top dose activity, negative = inhibition, most hits filed as inhibitors; 350,000 compounds, 8.8% hits; AID 504332; further: potency means the concentration at half of the fitted maximal effect; on the % scale 0 is the no-effect control and ±100 the full control effect; nearly all actives have a fitted effect of over 75% in size
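AlphaScreen detection with an anti-monomethyl H3K9 antibody quantified product after a 2 h room-temperature reaction containing 500 nM biotinylated H3K9 peptide, 20 µM SAM and 20 nM enzyme, which had been preincubated 15 min with compound.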
HP1b binding inh – HP1-beta chromodomain-methylated histone interaction inhibition; P83916; AlphaScreen HP1-beta / biotin-H3K9me3 peptide binding; Potency, µM (series often up to 114 µM), inactives show at the top dose activity change, negative = inhibition, most hits filed as inhibitors; 390,000 compounds, 0.56% hits; AID 540317; further: potency means the concentration at half of the fitted maximal effect; nearly all actives have a fitted effect of over 70% in size
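HP1-beta protein (50 nM final) preincubated 30 min at room temperature with biotinylated H3(1-18)K9me3 peptide (50 nM) in PBS pH 7.4, 0.01% Tween-20, then compound added for 30 min. AlphaScreen streptavidin donor/nickel chelate acceptor beads (10 ug/mL final), 30 min dark, luminescence read.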
Six1-Eya2 blk – blocks human Six1 binding to Eya2 | Q15475+O00167 | AlphaScreen GST-Six1/His-Eya2 binding, biochemical; stronger effect = lower value | activity change, % (no concentration beside the values) | 360,000 compounds, 0.56% hits | AID 651725; in the data active means activity change below about -65%; inconclusive means mostly about -30% to -63%; further: on the % scale 0 is the no-effect control and ±100 the full control effect
Target sequence (O00167 whole entry, looked up): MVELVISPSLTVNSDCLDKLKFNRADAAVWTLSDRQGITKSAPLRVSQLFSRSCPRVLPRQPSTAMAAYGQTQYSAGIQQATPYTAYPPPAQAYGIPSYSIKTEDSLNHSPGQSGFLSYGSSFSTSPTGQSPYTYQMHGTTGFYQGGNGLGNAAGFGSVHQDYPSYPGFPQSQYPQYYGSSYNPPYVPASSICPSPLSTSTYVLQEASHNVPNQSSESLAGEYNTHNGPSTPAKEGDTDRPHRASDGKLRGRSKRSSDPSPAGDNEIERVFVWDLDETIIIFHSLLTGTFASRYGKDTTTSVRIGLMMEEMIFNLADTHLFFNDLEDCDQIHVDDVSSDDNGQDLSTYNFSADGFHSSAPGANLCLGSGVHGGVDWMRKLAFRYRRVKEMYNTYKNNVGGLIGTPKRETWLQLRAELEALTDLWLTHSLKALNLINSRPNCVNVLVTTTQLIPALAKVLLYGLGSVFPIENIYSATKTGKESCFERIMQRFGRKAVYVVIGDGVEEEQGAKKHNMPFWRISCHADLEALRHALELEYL
Target sequence (Q15475 whole entry, looked up): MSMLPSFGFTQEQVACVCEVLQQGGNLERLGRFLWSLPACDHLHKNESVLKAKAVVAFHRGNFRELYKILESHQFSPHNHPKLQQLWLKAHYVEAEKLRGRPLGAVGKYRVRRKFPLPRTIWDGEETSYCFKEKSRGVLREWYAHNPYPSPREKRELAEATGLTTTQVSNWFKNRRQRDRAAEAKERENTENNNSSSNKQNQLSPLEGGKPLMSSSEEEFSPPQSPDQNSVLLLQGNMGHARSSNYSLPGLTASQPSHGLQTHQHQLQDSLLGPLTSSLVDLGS
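Six1/Eya2 binding was read as AlphaScreen signal after compounds were pinned into GST-Six1 plus His-tagged Eya2 (5X stock 250/500 nM) in pH 8.0 Tris/NaCl/TCEP buffer, beads added, then incubated 1 h, 37 C, dark.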
* hit, by the source's call; u = inconclusive; x = not tested or not shown; [ ] = another dose, or the depositor's remark. Only some compounds are listed: those with a hit (about 10% of all), similar ones and a draw of the others. Unless noted, the call rests on the fitted dose curve; in most records, active means well fitted inhibition curve with a large enough effect; inconclusive means small, poorly fitted or top-dose-only effect; inactive means no such curve, though single readings can be large or run the other way.

SMILES	CtBP-E1A inh	JMJD2A Tudor inh	BAZ2B block	G9a inh	HP1b binding inh	Six1-Eya2 blk
CCCC(=O)C1C(=O)CC(C)(C)C(c2cc(C)no2)C1=O (centres undefined)	0	50µM*	-11%	u	10%	17
O=S(=O)(c1ccc(Br)s1)N1CCN(c2ccccc2)CC1	4	1%	4%	-28%	36%	3
O=C(/C=C/c1cccnc1)c1ccc([N+](=O)[O-])cc1	-6	u	-18%	13µM*	-17%	-23
Nc1ccc(-c2nc3ccccc3o2)cc1	-9	40µM*	1%	-44%[2.33 µM]	19%	-10
COc1ccc(CCNCC(O)COc2c(C)cccc2C)cc1OC (centres undefined)	-16	u	50µM*	-5%	u	-1
OCC[C@@H]1C[C@H](O)[C@@H](O)[C@@]2(OCc3cc(C(F)(F)F)ccc32)O1	6	x	x	x	x	-3
Cn1c(=O)c2cc(NC(=O)NCCc3ccccc3)ccc2n1Cc1ccc(F)cc1	-5	x	x	x	x	3
COc1ccc(OC)c(NC(=O)NNS(=O)(=O)c2ccc(C)cc2C)c1	-1	-7%	-16%	30%	15%	-10
CCn1c2ccccc2c2cc(CN3CCN(Cc4ccccc4F)CC3)ccc21	x	4µM*	16µM*	2µM*	u	x
CCOCCCNC(=O)c1ccc2c(c1)NC(=O)C(CS(=O)(=O)Cc1ccc(F)cc1Cl)N2 (centres undefined)	x	-13%	u	u	33%	x
N=c1c2c3c(sc2nc2n1CCCCC2)CCCCC3	0	10%	8%	50µM*	23%	-8
Cc1ccc(Cn2cccc(NC(=O)c3ccco3)c2=O)cc1	0	-36%	-5%	u	-11%	-1
CCN(CC(=O)Nc1c(F)cccc1F)C(=O)CCc1nc2sc3c(c2c(=O)[nH]1)CCCC3	-4	u	50µM*	2%[0.501 µM]	-12%	-17
COc1ccccc1-c1ccc(/C=C2/C=C(CC(C)C)OC2=O)o1	13	u	40µM*	10µM*	u	1
Cc1ccc(CNC(=O)c2cnc3c(-c4ccc(F)cc4)c(C)nn3c2C)o1	x	-4%	2%	10%[59 µM]	55%	x
COc1ccc(-n2c(C)cc(C(=O)COc3ccc(C)nc3[N+](=O)[O-])c2C)cc1	u	9%	u	u	37%	u
O=C1CS/C(=N\NC(=O)c2ccccc2)N1	-9	u	-36%	2.5µM*	31%	-7
O=C(CN1CCCCCC1)N/N=C/c1cccc(Cl)c1Cl	0	10µM*	56µM*	u	u	-7
CC1CCCCC1NC(=O)COC(=O)c1c2c(nc3ccccc13)/C(=C/c1ccco1)CC2 (centres undefined)	-1	45µM*	45µM*	u	-35%	u
Cc1ccc(N2CCN(C(=O)c3cn(C)c4ccc(S(=O)(=O)N5CCCC5)cc4c3=O)CC2C)cc1 (centres undefined)	x	u	x	-5%[59 µM]	7%	x
O=C(OCC(=O)N1CCCc2ccccc21)c1ccc(S(=O)(=O)C(F)F)cc1	5	-21%	8%	50µM*	10%	6
CCN(CC)CCCN1C(=O)C(O)=C(C(=O)c2sc(C)nc2C)C1c1ccc(C)o1 (centres undefined)	x	x	-22%	-17%[59 µM]	x	x
O=C1CCc2cc(S(=O)(=O)Nc3cccc(C(F)(F)F)c3)ccc2N1	x	-10%	x	x	x	x
Cc1ccc2c(c1)nnn2C1CCN(S(=O)(=O)c2ccc(C(=O)N(C)C3CCCCC3)cc2)CC1	-21	u	-3%	56µM*	5%	3
Cc1cc(C)c(C)c(C(=O)CSc2nnc(-c3ccc4[nH]c(C)c(C)c4c3)o2)c1C	0	-15%	13%	25µM*	28%	-7
CCc1cccc(C)c1NC(=S)NCc1ccccc1	-24	-11%	-8%	32%[59 µM]	16%	6
CCc1nnc(NC(=O)c2ccc(S(=O)(=O)N3CCc4ccccc4C3)cc2)s1	1	u	-2%	-10%	u	3
Cc1cc(-n2c(C)cc(C(=O)CN3C(=O)C(=O)N(C)C3=O)c2C)no1	x	-12%	x	x	19%	4
